# Screening results as filed in PubChem.
# In the library only some 6% were active in any assay of this set; here they are far more common.
# D1 PAM: potentiators of human D1 dopamine receptor; HEK293 TREx D1 cells, calcium flux, dopamine EC20 potentiation; hit rate 0.036% among 360,000; potentiation, % at 10 µM; in the data active = potentiation above about 30%; also: 0% is about no effect
# D1 antag: antagonists of human D1 dopamine receptor. P21728. HEK293 TREx D1 cells, calcium flux, dopamine EC80; stronger effect = lower value. activity change, negative = inhibition, % at 10 µM. hit rate 3.2% among 360,000. AID 504652; in the data active = activity change below about -30%; also: % is scaled to controls: 0 for no effect and ±100 for the full control effect
#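 Using tetracycline-induced force-coupled D1 Hek293 cells and a calcium dye, signals were followed for 180 s after compound, then for 180 s after EC80 dopamine, to detect inhibitors.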
# BCR signal inh: inhibitors of chronic active B-cell receptor signaling; hit rate 0.05% among 340,000; Potency, µM (titrated, usually from 46.1 µM), for inactives: at the highest dose activity change, negative = inhibition, actives largely listed as inhibitors; ABC-DLBCL IkBa-CBG/CBR reporter, luminescence ratio, 4 h; AID 493014; active = well fitted inhibition curve with a large enough effect in the signal ratio, with a control signal flat, not every such curve was filed as active; inconclusive = small, poorly fitted or top-dose-only effect, or effect the other way, or a change in a side signal; the % refers to the signal ratio;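 also: potency is read from the fitted curve at half-maximal effect; plate controls were basal doxycycline-induced cells for no effect and cells given 10 µM MG132 for full effect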
#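 Doxycycline induced both beetle luciferases in TMD8 lymphoma cells; IKK-driven degradation limits the IkappaBalpha-fused green signal, while red luminescence normalises for cell number and nonspecific effects. Compounds tested up to 46 uM, 4 hrs.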
# DRD3 agonist: agonists of human D3 dopamine receptor; P35462; D3R DiscoveRx beta-arrestin cells, luminescence, 90 min; max activation, %; hit rate 0.58% among 410,000; AID 652048; in the data active = max activation above about 30%; also: 0% is about no effect
# Target sequence (P35462 whole entry, looked up): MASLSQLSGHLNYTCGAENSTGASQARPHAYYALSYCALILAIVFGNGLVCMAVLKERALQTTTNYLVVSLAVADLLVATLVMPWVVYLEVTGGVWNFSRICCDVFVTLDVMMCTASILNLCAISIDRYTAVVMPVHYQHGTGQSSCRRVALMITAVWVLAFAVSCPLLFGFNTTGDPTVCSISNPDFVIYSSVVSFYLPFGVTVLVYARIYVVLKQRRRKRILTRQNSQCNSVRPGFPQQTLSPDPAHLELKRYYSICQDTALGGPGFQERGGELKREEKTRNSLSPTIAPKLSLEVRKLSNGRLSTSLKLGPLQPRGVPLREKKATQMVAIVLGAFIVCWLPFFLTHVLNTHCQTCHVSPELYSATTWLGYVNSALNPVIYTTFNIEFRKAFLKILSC
#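 Agonist mode: compounds and dopamine controls were applied to plated cells for 90 min at 37 degrees C after an overnight attachment at 1500 cells/well. Luminescent read-out followed 30 - 60 minutes at room temperature with DiscoveRx detection reagent.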
# DRD3 antagonist: D3 dopamine receptor (human) antagonism; max response, negative = inhibition, %; hit rate 2.5% among 360,000; D3R cells, DiscoveRx beta-arrestin luminescence, antagonist mode; stronger effect = lower value; in the data active = max response below about -50%; inconclusive = no clear call, values can overlap the other calls; also: % is scaled to controls: 0 for no effect and ±100 for the full control effect
#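 Cells expressing the human receptor were seeded at 1500 cells/well, incubated overnight at 37 degrees C in 5% CO2, then exposed to library compounds with dopamine controls for 90 minutes at 37 degrees C before luminescent detection.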
# D1 agonist: human D1 receptor agonism; HEK293 T-REx D1 cells, calcium flux, agonist mode; activation, % at 2 µM; hit rate 1% among 360,000; AID 504660; in the data active = activation above about 30%; also: 0% is about no effect
#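 Agonism was scored from calcium flux recorded over 180 s (1 read/s) after pintool compound addition, following a 10-cycle baseline. Cells were inducible force-coupled HEK293 TREx D1, plated overnight at 30 C and loaded with no-wash calcium dye.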
# Numbers without * were called inactive; ? = inconclusive; / = not tested or not shown.
SMILES,D1 PAM,D1 antag,BCR signal inh,DRD3 agonist,DRD3 antagonist,D1 agonist
O=C(c1ccccc1NS(=O)(=O)c1ccc(F)cc1)N1CCCCC1,-2,14,0%,-9,-21,5
COc1ccc(CNC(=O)c2c(C)oc3c2C(=O)c2ccccc2C3=O)cc1,0,11,5%,-7,-72*,-2
Cc1ccc(C(=O)NCCc2csc(C)n2)cc1,-3,-27,-15%,-4,-4,-1
COc1ccccc1C(=O)N1CCN(C(=O)[C@H]2O[C@@H](n3ccc(=O)[nH]c3=O)[C@H](O)[C@@H]2O)CC1,/,/,/,-11,0,/
COC(=O)c1cc2sc(C)cc2n1CC(=O)Nc1cccc(SC)c1,1,-26,/,-11,/,1
Cc1ccc(C(=O)Nc2ccccc2[N+](=O)[O-])cc1S(=O)(=O)N1CCOCC1,-6,-34*,-15%,-7,1,1
O=C(NC1CCN(Cc2ccccc2)C1)c1cc(S(=O)(=O)N2CCOCC2)ccc1Cl (centres undefined),-12,-30*,0%,-4,-20,2
Cc1ccc(-c2nc3cc(Cl)ccc3o2)cc1NC(=O)c1cc2ccccc2o1,0,4,/,4,/,1
COC(=O)C[C@H]1c2cc(C(F)(F)F)ccc2S(=O)(=O)N1Cc1ccc(OC)cc1,/,/,/,48*,8,/
COC(=O)c1sc2cccc(F)c2c1S(=O)(=O)Nc1cc(C)c(Cl)cc1OC,-6,-5,/,2,/,4
CCOC(=O)c1sc(=S)[nH]c1C,/,/,/,2,-52*,/
CCCCNc1nc2sc3c(c2c(=O)n1-c1cccc(Cl)c1)CCN(C)C3,-5,-39*,?,-9,-9,3
CCN(CCO)c1ccc(N=Nc2cc(C)[nH]n2)cc1,1,-5,-21%,-9,-52*,0
Cc1noc(C)c1COc1ccc(C(=O)Nc2ccccc2)cc1,-2,-17,-15%,2,-55*,2
N#Cc1nc(Nc2ccc(-c3ccccc3)cc2)nc(NC2CCCC2)n1,-5,21,/,/,/,5
Cc1cn2c(=O)cc(COC(=O)c3cccc(NC(=O)COc4ccccc4)c3)nc2s1,-1,-10,/,-2,/,0
CCC(=O)N(CC)c1nc(-c2cc(OC)ccc2OC)cs1,-3,30,16%,14,30,34*
CC(C)Cc1ccc(C(C)C(=O)OCC(=O)c2c[nH]c3ccccc23)cc1 (centres undefined),-4,-27,10%,15,10,37*
O=C(Cc1ccc(F)cc1)Nc1nc(-c2ccc(F)cc2)cs1,-6,2,6%,6,23,4
Cc1cc(OCc2ccc(C(=O)n3cccn3)o2)ccc1Cl,-9,-3,?,2,-9,7
Cc1ccc(CNC(=O)c2c(C)oc3nc(C)nc(N4CCOCC4)c23)cc1,4,1,/,-5,/,0
O=C(Nc1cccnc1)c1cc2c(s1)-c1ccccc1OC2,-18,-46*,-27%,-5,-3,9
COC(=O)c1ccc(CN2CCCC(C(=O)c3cc(F)ccc3OC)C2)cc1 (centres undefined),-3,2,0%,-17,-95*,4
Cc1ccccc1CNC(=O)c1ccc(Cl)c([N+](=O)[O-])c1,-3,-61*,?,7,-7,12
COc1ccc(/C=N/Nc2nc(NCc3ccco3)nc(Nc3ccc(OC)cc3)n2)cc1,-6,-5,1%,0,9,2
COC(=O)c1[nH]c2ccccc2c1NC(=O)CCN1CCN(C2CCCCC2)CC1,1,22,-1%,/,/,0
COC(=O)[C@]12CCCCC=C1N(Cc1ccc3c(c1)OCO3)C(=O)[C@H](CC(=O)N1CCN(C(=O)c3ccco3)CC1)C2,/,/,/,9,13,/
COc1ccccc1NC(=O)CSc1nc2ccccc2c(=O)n1C,41*,-34*,?,8,61,17
O=C1c2ccccc2C(=O)N1Nc1ccccc1,/,/,-16%,-7,2,/
